Source: PubChem BioAssay
IDE exosite inh: exo-site inhibitors of human IDE, primary screen, biochemical, fluorescence anisotropy, probe displacement; z-score at 20 µM; purified IDE, FL-6b probe fluorescence polarization; active compounds read low; AID 1259349, 2017; Insulin-degrading enzyme (Homo sapiens), P14735; hit rate 6.3% among 17,000;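 active = z-score of -3 or lower, meaning strong loss of probe binding signal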;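 also: His-tagged human IDE residues 42-1019 made in E. coli with 30 nM FL-6b probe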
Target sequence (P14735 42-1019 limits assumed): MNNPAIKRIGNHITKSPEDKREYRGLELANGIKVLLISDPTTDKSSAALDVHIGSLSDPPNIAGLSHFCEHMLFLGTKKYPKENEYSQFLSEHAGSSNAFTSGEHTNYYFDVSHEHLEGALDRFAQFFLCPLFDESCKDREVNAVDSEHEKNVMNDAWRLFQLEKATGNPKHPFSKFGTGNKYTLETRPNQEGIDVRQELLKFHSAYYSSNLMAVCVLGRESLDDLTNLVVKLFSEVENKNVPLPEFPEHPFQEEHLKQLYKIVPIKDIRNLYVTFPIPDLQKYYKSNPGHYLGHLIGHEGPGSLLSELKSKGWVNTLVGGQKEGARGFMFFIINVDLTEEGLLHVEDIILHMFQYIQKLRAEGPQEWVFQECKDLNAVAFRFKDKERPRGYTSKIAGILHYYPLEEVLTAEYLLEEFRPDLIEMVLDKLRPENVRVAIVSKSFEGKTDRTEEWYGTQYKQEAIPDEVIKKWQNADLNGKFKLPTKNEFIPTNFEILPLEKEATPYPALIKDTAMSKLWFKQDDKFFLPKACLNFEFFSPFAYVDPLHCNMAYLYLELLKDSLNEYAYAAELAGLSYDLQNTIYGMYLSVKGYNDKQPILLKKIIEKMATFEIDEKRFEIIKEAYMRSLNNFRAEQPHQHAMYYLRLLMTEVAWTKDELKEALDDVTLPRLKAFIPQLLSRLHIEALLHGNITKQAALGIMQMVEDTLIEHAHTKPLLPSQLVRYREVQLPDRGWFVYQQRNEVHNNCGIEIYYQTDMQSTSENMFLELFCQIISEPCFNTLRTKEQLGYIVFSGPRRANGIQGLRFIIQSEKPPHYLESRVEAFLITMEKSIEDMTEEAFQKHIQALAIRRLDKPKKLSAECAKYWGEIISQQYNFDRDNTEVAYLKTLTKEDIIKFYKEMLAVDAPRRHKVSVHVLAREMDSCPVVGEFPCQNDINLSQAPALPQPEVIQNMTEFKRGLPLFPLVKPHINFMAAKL
* = called active by the depositor; ! = not active in a repeat. Many of the other results were omitted from the sample, so hits are more common in it than they were.

Results for COC(=O)c1ccc(CN2CC(=O)N3[C@@H](CO)[C@H](c4ccc(-c5ccccc5F)cc4)[C@@H]3C2)cc1 ?
IDE exosite inh: 1.62

What do the screens show for `Cc1cccc(-c2ccc([C@H]3[C@@H](CO)N4C(=O)CN(C(=O)c5cnccn5)C[C@H]34)cc2)c1`?
IDE exosite inh: -12.5*

What do the screens show for `COc1ccc(-c2ccc([C@@H]3[C@@H](C#N)N[C@@H]3CO)cc2)cc1`?
IDE exosite inh: 3.45

How did C/C=C/c1ccc(C2[C@@H]3CN(C(=O)Cc4ccccc4)C[C@H]2N3)cc1 (stereo partly drawn) do in these assays?
IDE exosite inh: 2.21

How did COc1ccc(C[C@@H]2CCn3nncc3COC[C@H](CC(C)C)NC2=O)cc1 do in these assays?
IDE exosite inh: 0.217

How did COCC(=O)N1CCCCN2[C@H](CO)[C@@H](c3ccc(-c4ccccc4)cc3)[C@H]2C1 do in these assays?
IDE exosite inh: 0.758

How did CNC[C@H]1OCCCC[C@@H](C)Oc2ccc(NS(=O)(=O)c3ccc(F)cc3)cc2C(=O)N([C@@H](C)CO)C[C@H]1C do in these assays?
IDE exosite inh: 2.5

How did COc1ccc(C#Cc2ccc([C@H]3[C@H]4CN(C(C)=O)CC(=O)N4[C@H]3CO)cc2)cc1 do in these assays?
IDE exosite inh: 2.71

What do the screens show for `O=C(NC[C@H]1N[C@H](CO)[C@@H]1c1ccccc1)C1CCC1`?
IDE exosite inh: 0.398

What do the screens show for `COCC(=O)N1[C@@H](CO)[C@@H](c2ccccc2)C12CN(C(=O)c1ccccc1)C2`?
IDE exosite inh: 0.846

What do the screens show for `CCCNC(=O)N1CC(=O)N2[C@H](CO)[C@H](c3ccc(-c4ccc(C)cc4)cc3)[C@@H]2C1`?
IDE exosite inh: -1.36

How did O=C(Cc1ccccc1)N1CC(=O)N2[C@H](CO)[C@@H](c3ccc(C#CCc4ccccc4)cc3)[C@H]2C1 do in these assays?
IDE exosite inh: 2.11

What do the screens show for `O=C(c1cccc(F)c1)N1CC(=O)N2[C@H](CO)[C@H](c3ccc(-c4ccccc4)cc3)[C@@H]2C1`?
IDE exosite inh: 3.43

What do the screens show for `O=C(c1cnccn1)N1C[C@@H]2N[C@H](C1)C2c1ccc(/C=C/c2ccccc2)cc1` (stereo partly drawn)?
IDE exosite inh: -4.23*!

Results for O=C(CC1CC1)N1CC(=O)N2[C@H](CO)[C@@H](c3ccc(C#Cc4ccccc4)cc3)[C@H]2C1 ?
IDE exosite inh: -6.38*

Results for O=C(C1CCC1)N1CC(=O)N2[C@H](C1)[C@H](c1ccc(-c3cccnc3)cc1)[C@@H]2CO ?
IDE exosite inh: 0.938

What do the screens show for `COc1ccccc1C#Cc1ccc([C@H]2[C@@H](CO)N(C(=O)C3CC3)[C@H]2C#N)cc1`?
IDE exosite inh: -7.54*

Results for Cc1ccc(-c2ccc([C@H]3[C@H](CO)N4CCCCN(C(=O)c5ccncc5)C[C@@H]34)cc2)cc1 ?
IDE exosite inh: -0.738

What do the screens show for `O=C(Cc1cccnc1)N1CC2(C1)[C@@H](c1ccccc1)[C@H](CO)N2C(=O)C1CCOCC1`?
IDE exosite inh: 1.35

What do the screens show for `CCS(=O)(=O)Nc1ccc2c(c1)C(=O)N(C)[C@@H]1CC[C@H](CC(=O)NCc3ccc(OC)cc3)O[C@H]1CO2`?
IDE exosite inh: 0.0604

What do the screens show for `C[C@@H]1C(=O)N[C@H](c2ccccc2)CC=CC[C@H](C)Oc2ccccc2C(=O)N1C` (mixture of isomers)?
IDE exosite inh: -0.277

How did Cc1ccccc1S(=O)(=O)N1CC[C@@H]2[C@@H](CO)N(C)c3ccc(-c4cccc(F)c4)cc3[C@@H]21 do in these assays?
IDE exosite inh: 1.72

Results for O=C(C1CCOCC1)N1CC(=O)N2[C@H](C1)[C@H](c1ccc(C#CC3CCCCC3)cc1)[C@@H]2CO ?
IDE exosite inh: 0.906

What do the screens show for `O=C(c1cnccn1)N1CC(=O)N2[C@@H](CO)[C@H](c3ccc(/C=C/c4ccccc4)cc3)[C@@H]2C1`?
IDE exosite inh: -6.47*

Results for CN1CCN(C(=O)C[C@H]2CC[C@@H]3[C@H](COC[C@H](O)CN3C(=O)Nc3ccc4c(c3)OCO4)O2)CC1 ?
IDE exosite inh: 0.552

Results for O=C(c1ccccn1)N1CC(=O)N2[C@H](C1)[C@@H](c1ccc(-c3cccc(F)c3)cc1)[C@@H]2CO ?
IDE exosite inh: -7.75*

Results for N#C[C@@H]1[C@@H](c2ccccc2)[C@@H](CO)N1C(=O)c1cccnc1 ?
IDE exosite inh: 6.28

Results for CCc1csc(N2[C@H](C#N)[C@@H](c3ccc(-c4ccc(F)cc4)cc3)[C@H]2CO)n1 ?
IDE exosite inh: 3.51

Results for COCC#Cc1ccc([C@H]2[C@@H](CO)N3CCCCN(C(=O)COC)C[C@H]23)cc1 ?
IDE exosite inh: 2.62

Results for O=C(C1CCCC1)N1CC(=O)N2[C@@H](CO)[C@@H](c3ccc(Br)cc3)[C@@H]2C1 ?
IDE exosite inh: 0.209

How did O=C(CN1CCOCC1)N1CCCCN2[C@@H](CO)[C@H](c3ccc(Br)cc3)[C@@H]2C1 do in these assays?
IDE exosite inh: -0.963

Results for CC(C)NC(=O)N1CCCCN2[C@H](CO)[C@H](c3ccc(Br)cc3)[C@@H]2C1 ?
IDE exosite inh: 2.41

What do the screens show for `CC(=O)N1CC(=O)N2[C@H](C1)[C@H](c1ccc(-c3ccncc3)cc1)[C@@H]2CO`?
IDE exosite inh: 3.97

How did Cn1cnc(S(=O)(=O)N2C[C@@H](O)COC[C@@H]3O[C@H](CC(=O)NCc4cccc(F)c4)CC[C@H]32)c1 do in these assays?
IDE exosite inh: -0.419

How did COc1cccc(NC(=O)N2CC(=O)N3[C@H](CO)[C@H](c4ccc(C#CCC5CCCC5)cc4)[C@H]3C2)c1 do in these assays?
IDE exosite inh: 0.511

What do the screens show for `CCCC#Cc1ccc([C@H]2[C@H]3CN(Cc4ccncc4)CCCCN3[C@H]2CO)cc1`?
IDE exosite inh: -1.2

What do the screens show for `O=C(c1cnccn1)N1CC(=O)N2[C@@H](CO)[C@@H](c3ccc(C#CC4CCCCC4)cc3)[C@@H]2C1`?
IDE exosite inh: -0.128

How did CCCC#Cc1ccc([C@H]2[C@@H](CO)N3CCCCN(Cc4ccncc4)C[C@@H]23)cc1 do in these assays?
IDE exosite inh: 0.169

Results for COc1ccccc1-c1ccccc1[C@H]1[C@@H](C#N)N(C(=O)C2CCC2)[C@H]1CO ?
IDE exosite inh: 0.258

Results for CC(=O)N1CCCCN2[C@H](C1)[C@H](c1ccc(C#Cc3ccccc3F)cc1)[C@@H]2CO ?
IDE exosite inh: -4.72*

How did OC[C@@H]1[C@@H](c2ccc(/C=C/c3ccccc3)cc2)[C@H]2CN(Cc3ccncc3)CCCCN12 do in these assays?
IDE exosite inh: -5.15*

What do the screens show for `O=C1NCCOCc2cnnn2CC[C@H]1Cc1ccc(F)cc1`?
IDE exosite inh: 0.651

What do the screens show for `OC[C@H]1[C@H](c2ccc(-c3ccccc3)cc2)[C@H]2CN(Cc3cncnc3)CCCCN21`?
IDE exosite inh: 0.904

How did CCC(=O)N1C[C@@H](C)[C@H](OC)CN(C)C(=O)c2cc(NC(=O)Nc3ccc(Cl)cc3)ccc2OC[C@@H]1C do in these assays?
IDE exosite inh: 0.145

What do the screens show for `CCS(=O)(=O)N1CCCCN2[C@H](CO)[C@@H](c3ccc(-c4ccccc4C)cc3)[C@H]2C1`?
IDE exosite inh: -1.66

What do the screens show for `COc1cccc(NC(=O)N[C@@H]2C=C[C@@H](CC(=O)NCc3ccncn3)O[C@H]2CO)c1`?
IDE exosite inh: 1.72
